Results published in ChEMBL document CHEMBL3433997, “St. Jude Leishmania screening dataset” (2016).

How the values were obtained:
Type in all cases: functional
[1] = biological target: Solute carrier family 2, facilitated glucose transporter member 1 (Homo sapiens) (UniProt P11166); experiment: ST_JUDE_LEISH: Cytotoxicity at 2uM final concentration against transgenic Leishmania Mexicana promastigotes LmGLUT1 that are glucose transport deficient and complemented with the human glucose transporter GLUT1. Activity is measured by DNA content using SYBR green in vitro
[2] = biological target: Hexose transporter 1 (Plasmodium falciparum) (UniProt O97467); experiment: ST_JUDE_LEISH: Cytotoxicity at 2uM final concentration against transgenic Leishmania Mexicana promastigotes LmPfHT that are glucose transport deficient and complemented with the Plasmodium falciparum hexose transporter. Activity is measured by DNA content using SYBR green in vitro
[3] = biological target: Glucose transporter (Leishmania mexicana) (UniProt O61059); experiment: ST_JUDE_LEISH: Cytotoxicity at 2uM final concentration against transgenic Leishmania Mexicana promastigotes LmGT2 that are glucose transport deficient and complemented with the L. Mexicana glucose transporter 2. Activity is measured by DNA content using SYBR green in vitro

Chain of Solute carrier family 2, facilitated glucose transporter member 1 (Homo sapiens) (P11166 whole entry): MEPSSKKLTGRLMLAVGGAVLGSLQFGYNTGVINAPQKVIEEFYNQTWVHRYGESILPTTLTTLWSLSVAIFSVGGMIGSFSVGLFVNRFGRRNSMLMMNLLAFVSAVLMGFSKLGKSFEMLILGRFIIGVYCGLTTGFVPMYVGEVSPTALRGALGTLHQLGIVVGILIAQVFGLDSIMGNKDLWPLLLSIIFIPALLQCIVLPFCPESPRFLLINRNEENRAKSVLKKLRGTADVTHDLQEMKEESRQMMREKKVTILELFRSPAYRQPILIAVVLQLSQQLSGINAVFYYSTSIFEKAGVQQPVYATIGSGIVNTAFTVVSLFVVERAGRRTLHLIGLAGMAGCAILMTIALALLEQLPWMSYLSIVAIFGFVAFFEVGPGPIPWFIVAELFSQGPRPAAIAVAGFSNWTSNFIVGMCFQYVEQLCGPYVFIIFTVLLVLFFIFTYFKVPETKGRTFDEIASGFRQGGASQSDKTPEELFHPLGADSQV

Row | Structure (SMILES) | inhibition [1] [%] | inhibition [2] [%] | inhibition [3] [%]
1 | Cc1ccc(Nc2nc(N/N=C/c3cccc([N+](=O)[O-])c3)nc(Nc3ccccc3)n2)c(C)c1 | 2.34 | 1.33 | -0.87
2 | CC(C)CC1c2[nH]c3ccccc3c(=O)c2CN1C(=O)OC(C)(C)C (stereo not given) | 2.72 | 2.68 | 1.8
3 | CN(CCCc1c[nH]c2ccccc12)CCC1CCC(NC(=O)/C=C/c2ccc(Cl)c(Cl)c2)CC1 (stereo not given) | 3.61 | 2.63 | 1.8
4 | CCOC(=O)c1cc2c(CCN3C(=O)c4ccccc4C3=O)cn(C)c2cc1-c1ccncc1 | 93 | 91 | 90.9
5 | CC(C)c1ccc(NC(=O)c2ccc(C(=O)NCC3CCN(CC4CCCCC4)CC3)cc2)cc1 | 3.12 | 1.53 | 1.95
6 | Cc1ccc(C(=O)Nc2ccc(Nc3ccnc4cc(-c5ccccn5)ccc34)cc2O)cc1 | 7.39 | 10 | 4.76
7 | O=C(NCCc1cccc(Cl)c1Cl)c1cnc(N2CCN(c3ccncc3)CC2)c(Cl)c1 | 77.2 | 81.6 | 83.9
8 | CCc1cn2c3c(cc(C(=O)N[C@@H](Cc4ccccc4)[C@H](O)CNC(C)(C)c4cccc(OC)c4)cc13)N(C)S(=O)(=O)C2 | 1.01 | 1.91 | 0.96
9 | COc1ccccc1CCCN1C(=O)C(c2ccccc2)(c2ccccc2)N=C1N | 4.43 | 0.97 | 1.36
10 | CCN(CCCN1CCCCC1)c1cc(C)nc(Nc2ccc(C)c(C)c2)n1 | 4.78 | 5.75 | 4.45
11 | CCN1CCN(Cc2c(O)ccc3c(=O)c(Oc4cc(C)cc(C)c4)c(C(F)(F)F)oc23)CC1 | 75.7 | 73.3 | 54.5
12 | CN1CCC(NCc2ccc(-c3ccc(S(=O)(=O)NCc4ccccc4)cc3)cc2)CC1 | 0.4 | -1.45 | -3.56
13 | Cc1cccc(CNc2nc(C)cc(N[C@@H](Cc3ccccc3)C(=O)NCc3cccc(F)c3)n2)c1 | 6.42 | 6.57 | 2.83
14 | Cc1ccc(-n2cc(CNCCc3nc(C)c[nH]3)c(-c3ccc(F)cc3)n2)cc1 | 4.34 | 3.49 | 2.6
15 | Cc1ccc(CNC(=O)c2ccc(CN3CCCN(Cc4ccsc4)CC3)cc2)cc1 | 1.42 | 0.79 | 2.87
16 | CS(=O)(=O)CCNCc1nc(-c2ccc3c(=O)[nH]cnc3c2)cs1 | 18.2 | 48 | 31.5
17 | Cc1cccc2nc(-c3ccc(-c4ccc(C(=O)NCCN5CCCC5)cc4)cc3)[nH]c12 | 0.86 | -1.27 | -0.61
18 | S=C(Nc1ccc(Cl)cc1)Nc1ccc(Nc2ccccc2)cc1 | 6.97 | 5.37 | 5
19 | COc1cc(OC)c(NC(=O)Nc2ccnc3ccccc23)cc1Cl | 9.23 | 8.9 | 5.83
20 | CCc1c(C(=O)NC2CCC(N3CCC(c4ccccc4OC)CC3)CC2)[nH]c2ccc(Br)cc12 (stereo not given) | 0.33 | -0.12 | -0.91
21 | CCCCc1cc(NCc2ccncc2)nc(Nc2ccc(C)cc2)n1 | 15.4 | 5.93 | 2.33
22 | COc1ccc(C2CC(=O)C3=C(C2)NC(C)=C(C(=O)OC(C)C)C3c2c(F)cccc2Cl)cc1OC (stereo not given) | 2.24 | 0.57 | 0.75
23 | Cc1nc2ccc(F)cc2n1C1CCN(C(=O)Cc2ccc(F)c(F)c2)CC1 | -1.6 | -1.91 | 1.89
24 | Cc1ccc(C(=O)Nc2ccc(-c3nc4ccccc4[nH]3)cc2)cc1S(=O)(=O)N1CCOCC1 | 2.29 | 1.71 | 0.77

Row | Structure (SMILES) | inhibition [1] [%] | inhibition [2] [%] | inhibition [3] [%]
25 | c1ccc(COc2ccc(COc3ccc(Cn4ccnc4)cc3)cc2)cc1 | 2.93 | 2.15 | 1.02
26 | CCOC(=O)c1nc(-c2cc(Cl)nc(Cl)c2)[nH]c1NC(=S)NCc1ccc(NS(C)(=O)=O)cc1 | -2.02 | -1.98 | -1.67
27 | O=C(O)c1ccc(NC(=O)C2CC(=O)N(Cc3ccc(Cl)cc3)C(=Nc3ccc(Cl)cc3)S2)cc1 (stereo not given) | 2.23 | 2.86 | 1.01
28 | CCCCNCc1ccc(-c2nc(CN(CCCn3ccnc3)C(=O)Nc3ccc(CC)cc3)cs2)cc1 | 7.74 | 6.29 | 6.91
29 | CCCCCCOc1ccc(C(=O)NCCCC2CCN(CCCCCNC(=O)C=Cc3ccc(Cl)c(Cl)c3)CC2)cc1 | 2.75 | 4.46 | 3.91
30 | O=C(NCC1CC1)C1CCN(C(c2ccccc2)c2ccc(Cl)c(Cl)c2)CC1 (stereo not given) | -0.49 | 1.49 | 0.06
31 | Cc1ccccc1Cn1c(CN2CCC(C(=O)NC3CC3)CC2)cc2ccccc21 | 2.57 | 1.99 | 5.38
32 | CCC(C)(C)c1ccc(OCC(O)CN2CCCCC2)c(C(C)(C)CC)c1 (stereo not given) | 14.6 | 15.2 | 13.2
33 | FC(F)(F)c1ccc2[nH]c(-c3ccc(-c4cccc(CNCc5ccccc5)c4)s3)nc2c1 | 2.04 | 0.97 | 1.82
34 | COc1cc(C(=O)N2CCOC(CCN3CCC(Cc4ccc(F)cc4)CC3)(c3ccc(Cl)c(Cl)c3)C2)cc(OC)c1OC (stereo not given) | 5.79 | 7.29 | 2.49
35 | COc1cc(CN2CCC(NC(=O)[C@H](Cc3ccccc3)NC(=O)Nc3ccc(Oc4ccccc4)cc3)C2)ccc1O (stereo not given in full) | 0.58 | 1.77 | -3.37
36 | FC(F)(F)c1ccc2[nH]c(-c3ccc(-c4cccc(CNCc5cnn(-c6ccccc6)n5)c4)cc3)nc2c1 | 2.04 | 1.86 | -0.02
37 | CCC(C(=O)Nc1ccccc1)n1nc(-c2ccc(C)c(S(=O)(=O)N3CCCCC3)c2)ccc1=O (stereo not given) | 3.12 | 4.1 | 4.74
38 | COc1cccc2cc(C(=O)N[C@@H](CC(C)C)C(=O)Nc3cc(F)ccc3Br)oc12 | 1.51 | 0.34 | 0.22
39 | Cc1cccc(C=NN=c2cc(C)[nH]c3ccc(F)cc23)n1 | 6.63 | 6.71 | 4.02
40 | CCC(=O)N(c1ccccc1)C1CCN(CCCC(NC(=O)c2cc(C(F)(F)F)cc(C(F)(F)F)c2)c2ccc(Cl)c(Cl)c2)CC1 (stereo not given) | 8.75 | 5.36 | 6.09
41 | COc1ccc(Nc2ncc(OC)c(Nc3ccccc3C(N)=O)n2)cc1N1CCN(C)CC1 | 17.6 | 21.9 | 7.83
42 | CCNc1cc(C(=O)N[C@@H](Cc2ccccc2)[C@H](O)CNC(C)(C)Cc2cccc(Cl)c2)cc(N2CCCCS2(=O)=O)c1 | 5.21 | 1.94 | 6.82
43 | COc1ccccc1-c1cccc2c(NC(=O)Nc3ccc4nccc(N5CCN(C)CC5)c4c3)ccnc12 | 1.85 | 2.74 | 2.18
44 | CCC(C(C)C)n1ccc2c3c(N)nc(N)nc3ccc21 (stereo not given) | 81.6 | 84.6 | 66.6
45 | Nc1cccc(CNCc2cccc(-c3ccc(-c4nc5ccccc5[nH]4)s3)c2)c1 | 7.77 | 8.55 | 5.7
46 | COc1ccc(CNC2CCN(C)CC2)cc1-c1ccc(S(=O)(=O)NCCc2ccccn2)s1 | -2.94 | -0.03 | 0.29
47 | NC1CCCN(Cc2cccc(-c3ccc(-c4nc5ccccc5[nH]4)cc3)c2)C1 (stereo not given) | 7.18 | 5.94 | 8.63
48 | CCCCOc1ccc(-n2c(Nc3ccccc3)nc3cc(S(N)(=O)=O)ccc32)cc1 | 11.4 | 8.64 | 7.09

Row | Structure (SMILES) | inhibition [1] [%] | inhibition [2] [%] | inhibition [3] [%]
49 | COc1cc(F)c2ncc(F)c([C@@H](O)CN3CCC(NCc4cc5c(cn4)OCCO5)CC3)c2c1 | 1.43 | 2.18 | 2.06
50 | COc1cc(NC(=O)c2ccc3oc4ccccc4c3c2)ccc1OCCN1CCCCC1 | -0.45 | 1.28 | 0.62
51 | Cc1noc(-c2ccccc2)c1NC(=O)N1CCN(CCCCCCNC(=O)/C=C/c2ccc(Cl)c(Cl)c2)CC1 | -2.35 | 0.35 | -1.3
52 | CCCCCC(C)c1cc(O)c2c(c1)OC(C)(C)C=C2C1=CCN(Cc2ccccc2)CC1 (stereo not given) | 3.67 | 3.53 | 3.47
53 | Cc1cccc2nc(-c3cccc(-c4ccc(NC(=O)Cc5ccccn5)cc4)c3)[nH]c12 | 4.3 | 2.5 | 2.64
54 | COc1ccc(S(=O)(=O)N2CCOCC2)cc1NC(=O)c1cc2ccccc2o1 | 2.09 | 3.19 | 1.69
55 | COc1ccc2nc3cc(Cl)ccc3c(NCCCCNc3c4ccc(Cl)cc4nc4ccc(OC)cc34)c2c1 | 11.8 | 12.5 | 9.15
56 | CC(C)N(Cc1cnc(N)c(C#N)n1)c1ccc(Cl)c(Cl)c1 | 3.62 | 2.68 | 2.67
57 | COC(=O)Nc1cc(C(F)(F)F)ccc1N1CCCC(NS(=O)(=O)c2ccc(C(C)(C)C)cc2)C1 (stereo not given) | 10 | 12.2 | 7.77
58 | Fc1cccc(COc2ccc(Nc3ncnc4sc(C#CC5CCCCN5)cc34)cc2Cl)c1 (stereo not given) | 3.03 | 1.13 | -0.16
59 | CCCCc1ccc(C(=O)NC2CCN(C[C@H](O)c3ccnc4ccc(OC)cc34)CC2)cc1 | 66.8 | 65.3 | 76.8
60 | COc1ccc(CN2CCC(CNCc3cccc(-c4ccccc4)c3)CC2)cc1 | 3.34 | 0.46 | 3.8
61 | C=C(C)Cn1cc(C2CCN(CCCCNC(=O)c3sc(-c4ccc(Cl)cc4Cl)nc3CO)CC2)c2ccccc21 | -1.31 | -1.73 | 0.05
62 | CC(C)(C)C1CC(=O)CC2C(=O)N(C3CCCCC3)C(=O)C21 (stereo not given) | 4.51 | 2.76 | 3.68
63 | CCCCCCCC1CC(CC(=O)Nc2ccnc3ccc(OC)cc23)CN1C(=O)OC(C)(C)C (stereo not given) | 9.12 | 11.2 | 3.12
64 | CC(=O)Nc1ccc(Nc2c3ccccc3nc3ccccc23)cc1 | 8.17 | 7.37 | 0.02
65 | Fc1ccc2c(NN=Cc3ccc(Cl)cc3)ccnc2c1 | 10.8 | 10.9 | 6.76
66 | CCN(CC)CCN(Cc1ccc(-c2ccc(Cl)cc2)cc1)C(=O)Cn1cc(CN(C)C)c(=O)nc1SCc1ccc(F)cc1 | 0.45 | 0.54 | 1.16
67 | O=C(NC1CCN(Cc2ccccc2)CC1)c1cc(-c2cccnc2)nc2ccc(Cl)cc12 | 8.75 | 6.45 | 8.35
68 | C=CCn1c(=N)c(C(=O)NC2CCCCC2)cc2c(=O)n3cccc(C)c3nc21 | 11.3 | 15.2 | 4.5
69 | CN(C)CCCOc1cccc(NC(=O)Nc2ccc(Cl)c(Cl)c2)c1 | -1.47 | -0.6 | -1.24
70 | COc1ccc(Cn2c(Nc3cccc(C(F)(F)F)c3)nc3cc(C(=O)NC(C)C)cnc32)cc1Cl | 10.3 | 9.69 | 10.9
